# Test results as given in the supplement of paper PMC9262897, “Low-cost anti-mycobacterial drug discovery using engineered E. coli” (Nature Communications, 2022).
# Where a name gives a salt, the structure may show the parent alone. ± gives the standard deviation of the averaged measurements.
# Experiments:
# Experiment in all cases: growth (OD600 after 10 h); higher = more growth (less inhibition)
# [1] = system: E. coli TESEC Alr+ wild-type control; conditions: compound 0.1 mM; raw OD600 reference: median of DMSO wells 0.241, cell-free background 0.041
# Method: (§1)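 TESEC Mtb Alr E. coli, or the Alr+ wild-type control, in 384-well plates with Prestwick library compounds at 0.1 mM and 1% DMSO, across arabinose induction levels of 1E3 to 1E7 nM. Growth is read as OD600 after 10 h at 37 °C in triplicate biological replicates.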
# [2] = system: E. coli TESEC Mtb Alr; conditions: compound 0.1 mM
# Method: as §1
# [3] = system: E. coli TESEC Mtb Asd; conditions: compound 0.1 mM
# Method: (§2)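 TESEC E. coli strains in which the native enzyme is deleted and replaced by arabinose-inducible Mtb Asd, DapB, CysH or TrpD, each grown in its selective medium. Strains were screened against the Prestwick library at 0.1 mM and 1% DMSO in 384-well format at low and high arabinose induction. Growth is read as OD600 after 10 h in triplicate.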
# [4] = system: E. coli TESEC Mtb DapB; conditions: compound 0.1 mM
# Method: as §2
# [5] = system: E. coli TESEC Mtb Alr; conditions: compound 0.1 mM; remark: listed apart in the source
# Method: (§3)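 TESEC Mtb Alr E. coli (ΔaraC ΔtolC ΔentC Δalr ΔdadX, arabinose-inducible Mtb Alr) or the Alr+ wild-type control strain, grown in defined M9-fructose medium without D-alanine in 96-well plates with Prestwick library compounds at 0.1 mM and 1% DMSO. Low Alr induction is 0.1 µM arabinose and high induction is 10 mM arabinose.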
# [6] = system: E. coli TESEC Alr+ wild-type control; conditions: compound 0.1 mM; raw OD600 reference: median of DMSO wells 0.49, cell-free background 0.052
# Method: as §3
# [7] = arabinose 1000 nM, raw OD600 reference: median of DMSO wells 0.294, cell-free background 0.041
# [8] = arabinose 10000 nM, raw OD600 reference: median of DMSO wells 0.264, cell-free background 0.041
# [9] = arabinose 100000 nM, raw OD600 reference: median of DMSO wells 0.201, cell-free background 0.041
# [10] = arabinose 1000000 nM, raw OD600 reference: median of DMSO wells 0.193, cell-free background 0.041
# [11] = arabinose 10000000 nM, raw OD600 reference: median of DMSO wells 0.146, cell-free background 0.041
# [12] = arabinose induction (level): High, raw OD600 reference: median of DMSO wells 0.331, cell-free background 0.041
# [13] = arabinose induction (level): Low, raw OD600 reference: median of DMSO wells 0.417, cell-free background 0.041
# [14] = arabinose induction (level): High, raw OD600 reference: median of DMSO wells […], cell-free background 0.041
# [15] = arabinose induction (level): Low, raw OD600 reference: median of DMSO wells 0.227, cell-free background 0.041
# [16] = arabinose 100 nM, raw OD600 reference: median of DMSO wells 0.413, cell-free background 0.052
# [17] = arabinose 10000000 nM, raw OD600 reference: median of DMSO wells […], cell-free background 0.052
SMILES,growth [1],"growth [2, 7]","growth [2, 8]","growth [2, 9]","growth [2, 10]","growth [2, 11]","growth [3, 12]","growth [3, 13]","growth [4, 14]","growth [4, 15]","growth [5, 16]","growth [5, 17]",growth [6]
CC(C(=O)O)c1cccc(Oc2ccccc2)c1 (stereo not given) [Fenoprofen calcium salt dihydrate],0.22 ± 0.0072,0.267 ± 0.013,0.266 ± 0.0086,0.147 ± 0.0054,0.192 ± 0.0067,0.134 ± 0.0015,0.361 ± 0.075,0.322 ± 0.042,0.205 ± 0.01,0.192 ± 0.014,0.397 ± 0.009,0.255 ± 0.0093,–
O=c1n(CCCN2CCN(c3cccc(Cl)c3)CC2)nc2ccccn12 [Trazodone hydrochloride],0.203 ± 0.0052,0.24 ± 0.011,0.235 ± 0.0052,0.159 ± 0.0089,0.105 ± 0.0032,0.13 ± 0.0034,0.242 ± 0.051,0.404 ± 0.099,0.189 ± 0.014,0.243 ± 0.057,0.406 ± 0.0066,0.255 ± 0.028,–
COc1cccc2c1C(=O)c1c(O)c3c(c(O)c1C2=O)C[C@@](O)(C(C)=O)C[C@@H]3O[C@H]1C[C@H](N)[C@H](O)[C@H](C)O1 [Daunorubicin hydrochloride],0.0457 ± 0.0022,0.0442 ± 0.0008,0.04263 ± 5.8e-05,0.0446 ± 0.001,0.04253 ± 0.00038,0.0433 ± 0.0001,0.058 ± 0.0071,0.0577 ± 0.0054,0.0527 ± 0.0011,0.0519 ± 0.00092,0.0571 ± 0.0011,0.0536 ± 0.00026,0.053 ± 0.00055
N=C(N)NCCN1CCCCCCC1 [Guanethidine sulfate],0.255 ± 0.0095,0.298 ± 0.027,0.266 ± 0.0054,0.24 ± 0.012,0.173 ± 0.011,0.168 ± 0.011,0.291 ± 0.094,0.366 ± 0.069,0.205 ± 0.0096,0.247 ± 0.008,0.419 ± 0.008,0.384 ± 0.015,–
C=C1/C(=C\C=C2/CCC[C@]3(C)[C@@H]([C@H](C)CCCC(C)C)CC[C@@H]23)C[C@@H](O)C[C@@H]1O [Alfacalcidol],0.0884 ± 0.006,0.0977 ± 0.004,0.051 ± 0.0012,0.143 ± 0.018,0.065 ± 0.0018,0.121 ± 0.002,0.219 ± 0.033,0.301 ± 0.066,0.234 ± 0.012,0.226 ± 0.018,0.4206 ± 0.0018,0.149 ± 0.023,0.146 ± 0.0019
CN1[C@@H]2CC[C@H]1C[C@@H](OC(=O)c1c[nH]c3ccccc13)C2 [Tropisetron HCl],0.224 ± 0.0054,0.294 ± 0.0064,0.273 ± 0.0034,0.216 ± 0.036,0.177 ± 0.0038,0.158 ± 0.0026,0.305 ± 0.044,0.319 ± 0.034,0.219 ± 0.02,0.264 ± 0.05,0.402 ± 0.012,0.359 ± 0.0044,0.53 ± 0.08
C[C@]12CC[C@@H]3c4ccc(O)cc4CC[C@H]3[C@@H]1CC[C@@H]2O [Estradiol-17 beta],0.125 ± 0.012,0.118 ± 0.052,0.214 ± 0.0069,0.157 ± 0.011,0.129 ± 0.0023,0.141 ± 0.0021,0.199 ± 0.0073,0.22 ± 0.0098,0.196 ± 0.0064,0.204 ± 0.012,0.399 ± 0.012,0.218 ± 0.0046,–
"O=C(O)Cc1cc(I)c(Oc2ccc(O)c(I)c2)c(I)c1 [Tiratricol, 3,3',5-triiodothyroacetic acid]",0.0409 ± 0.00083,0.0428 ± 0.0019,0.04123 ± 0.00021,0.0442 ± 0.0023,0.0408 ± 0.00017,0.0558 ± 0.002,0.057 ± 0.0056,0.06 ± 0.0072,0.0676 ± 0.0044,0.108 ± 0.09,0.167 ± 0.087,0.05437 ± 0.00015,0.0593 ± 0.0022
